Experimental findings from ChEMBL document CHEMBL2218924, “A broad activity screen in support of a chemogenomic map for kinase signalling research and drug discovery” (Biochem J, 2013) are described below.

As a reminder, the residual activity is the signal under treatment as a percentage of the control signal.

Assay [1] has as its target T1, Testis-specific serine/threonine-protein kinase 1 (Homo sapiens) (UniProt Q9BXA7).
T1 sequence (whole entry): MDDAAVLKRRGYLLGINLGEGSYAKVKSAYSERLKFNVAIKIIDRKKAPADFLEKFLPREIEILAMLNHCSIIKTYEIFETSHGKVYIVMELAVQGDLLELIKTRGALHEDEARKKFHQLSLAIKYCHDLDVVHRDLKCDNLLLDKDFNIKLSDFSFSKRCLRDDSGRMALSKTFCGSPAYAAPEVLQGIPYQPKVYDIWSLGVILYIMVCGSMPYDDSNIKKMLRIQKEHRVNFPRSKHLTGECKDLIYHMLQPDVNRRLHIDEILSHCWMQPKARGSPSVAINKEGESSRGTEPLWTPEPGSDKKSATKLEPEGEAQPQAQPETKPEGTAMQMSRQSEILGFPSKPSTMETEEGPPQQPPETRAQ
The conditions noted are these: at 1 µM.

For assay [2], the target named is T1, Testis-specific serine/threonine-protein kinase 1 (Homo sapiens). To be noted: at 10 µM.
Assay [3] deals with T2, Tyrosine-protein kinase Tec (Homo sapiens) (UniProt P42680).
T2 sequence (whole entry): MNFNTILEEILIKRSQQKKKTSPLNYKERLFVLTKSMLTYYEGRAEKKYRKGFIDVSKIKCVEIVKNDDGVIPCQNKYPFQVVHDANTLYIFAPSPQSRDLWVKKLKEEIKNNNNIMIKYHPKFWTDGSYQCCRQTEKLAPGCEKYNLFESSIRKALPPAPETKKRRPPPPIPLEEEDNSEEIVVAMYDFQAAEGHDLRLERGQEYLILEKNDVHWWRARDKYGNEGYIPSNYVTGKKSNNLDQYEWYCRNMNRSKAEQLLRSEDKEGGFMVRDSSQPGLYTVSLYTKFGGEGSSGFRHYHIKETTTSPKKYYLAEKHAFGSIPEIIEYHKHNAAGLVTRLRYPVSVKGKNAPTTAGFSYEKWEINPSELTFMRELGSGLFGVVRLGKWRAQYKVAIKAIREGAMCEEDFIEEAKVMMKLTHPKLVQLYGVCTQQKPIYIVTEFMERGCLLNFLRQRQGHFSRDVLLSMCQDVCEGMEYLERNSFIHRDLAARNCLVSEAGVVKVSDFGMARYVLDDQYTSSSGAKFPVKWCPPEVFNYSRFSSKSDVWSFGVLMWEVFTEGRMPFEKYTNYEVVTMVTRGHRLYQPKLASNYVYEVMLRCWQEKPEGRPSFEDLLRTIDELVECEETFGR
To be noted: at 1 µM.

In assay [4] the target is T2, Tyrosine-protein kinase Tec (Homo sapiens). To be noted: at 10 µM.
Assay [5] concerns the target Angiopoietin-1 receptor (Homo sapiens) (UniProt Q02763). The conditions noted are these: at 1 µM.
Assay [6] shares this target. The conditions noted are these: at 10 µM.
Assay [7] deals with High affinity nerve growth factor receptor (Homo sapiens) (UniProt P04629). To be noted: at 1 µM.
Assay [8] shares this target. To be noted: at 10 µM.
The target of assay [9] is BDNF/NT-3 growth factors receptor (Homo sapiens) (UniProt Q16620). To be noted: at 10 µM.
BDNF/NT-3 growth factors receptor (Homo sapiens), sequence (Q16620 32-822 limits assumed): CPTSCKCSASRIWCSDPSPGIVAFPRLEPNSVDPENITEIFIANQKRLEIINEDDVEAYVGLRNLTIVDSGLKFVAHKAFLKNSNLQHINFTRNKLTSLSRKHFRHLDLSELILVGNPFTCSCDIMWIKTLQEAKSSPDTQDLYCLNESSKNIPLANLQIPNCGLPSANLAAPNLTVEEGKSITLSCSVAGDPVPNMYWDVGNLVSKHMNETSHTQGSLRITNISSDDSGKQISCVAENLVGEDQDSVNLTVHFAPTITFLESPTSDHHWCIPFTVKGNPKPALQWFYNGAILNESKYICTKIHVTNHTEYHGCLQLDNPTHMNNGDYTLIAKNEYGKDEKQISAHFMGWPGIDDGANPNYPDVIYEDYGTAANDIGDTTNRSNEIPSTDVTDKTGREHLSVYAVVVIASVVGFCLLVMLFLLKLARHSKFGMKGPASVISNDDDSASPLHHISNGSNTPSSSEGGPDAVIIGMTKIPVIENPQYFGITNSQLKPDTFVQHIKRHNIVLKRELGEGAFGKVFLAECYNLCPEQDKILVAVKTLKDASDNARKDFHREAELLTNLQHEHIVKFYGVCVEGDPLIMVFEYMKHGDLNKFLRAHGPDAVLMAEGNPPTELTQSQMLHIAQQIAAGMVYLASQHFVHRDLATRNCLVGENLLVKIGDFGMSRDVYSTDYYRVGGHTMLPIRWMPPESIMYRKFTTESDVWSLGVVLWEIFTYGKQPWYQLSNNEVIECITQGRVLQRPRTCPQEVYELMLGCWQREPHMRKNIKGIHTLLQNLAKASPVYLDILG
The target of assay [10] is T3, Tyrosine-protein kinase TXK (Homo sapiens) (UniProt P42681).
T3 sequence (whole entry): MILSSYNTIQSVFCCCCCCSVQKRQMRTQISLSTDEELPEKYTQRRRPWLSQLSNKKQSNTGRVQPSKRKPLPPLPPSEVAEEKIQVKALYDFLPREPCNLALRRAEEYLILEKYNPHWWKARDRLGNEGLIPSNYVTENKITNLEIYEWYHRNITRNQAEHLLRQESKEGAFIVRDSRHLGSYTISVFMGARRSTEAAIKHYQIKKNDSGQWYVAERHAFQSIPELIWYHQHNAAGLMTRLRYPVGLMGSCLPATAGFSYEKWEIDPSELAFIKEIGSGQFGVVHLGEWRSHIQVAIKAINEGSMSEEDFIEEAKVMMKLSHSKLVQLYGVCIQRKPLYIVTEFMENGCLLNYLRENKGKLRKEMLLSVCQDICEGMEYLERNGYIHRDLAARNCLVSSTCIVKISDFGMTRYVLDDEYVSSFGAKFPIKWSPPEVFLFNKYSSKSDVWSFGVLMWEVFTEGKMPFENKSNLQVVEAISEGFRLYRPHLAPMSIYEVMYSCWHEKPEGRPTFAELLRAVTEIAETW
The conditions noted are these: at 10 µM.

Assay [11] deals with T4, Serine/threonine-protein kinase ULK2 (Homo sapiens) (UniProt Q8IYT8).
T4 sequence (whole entry): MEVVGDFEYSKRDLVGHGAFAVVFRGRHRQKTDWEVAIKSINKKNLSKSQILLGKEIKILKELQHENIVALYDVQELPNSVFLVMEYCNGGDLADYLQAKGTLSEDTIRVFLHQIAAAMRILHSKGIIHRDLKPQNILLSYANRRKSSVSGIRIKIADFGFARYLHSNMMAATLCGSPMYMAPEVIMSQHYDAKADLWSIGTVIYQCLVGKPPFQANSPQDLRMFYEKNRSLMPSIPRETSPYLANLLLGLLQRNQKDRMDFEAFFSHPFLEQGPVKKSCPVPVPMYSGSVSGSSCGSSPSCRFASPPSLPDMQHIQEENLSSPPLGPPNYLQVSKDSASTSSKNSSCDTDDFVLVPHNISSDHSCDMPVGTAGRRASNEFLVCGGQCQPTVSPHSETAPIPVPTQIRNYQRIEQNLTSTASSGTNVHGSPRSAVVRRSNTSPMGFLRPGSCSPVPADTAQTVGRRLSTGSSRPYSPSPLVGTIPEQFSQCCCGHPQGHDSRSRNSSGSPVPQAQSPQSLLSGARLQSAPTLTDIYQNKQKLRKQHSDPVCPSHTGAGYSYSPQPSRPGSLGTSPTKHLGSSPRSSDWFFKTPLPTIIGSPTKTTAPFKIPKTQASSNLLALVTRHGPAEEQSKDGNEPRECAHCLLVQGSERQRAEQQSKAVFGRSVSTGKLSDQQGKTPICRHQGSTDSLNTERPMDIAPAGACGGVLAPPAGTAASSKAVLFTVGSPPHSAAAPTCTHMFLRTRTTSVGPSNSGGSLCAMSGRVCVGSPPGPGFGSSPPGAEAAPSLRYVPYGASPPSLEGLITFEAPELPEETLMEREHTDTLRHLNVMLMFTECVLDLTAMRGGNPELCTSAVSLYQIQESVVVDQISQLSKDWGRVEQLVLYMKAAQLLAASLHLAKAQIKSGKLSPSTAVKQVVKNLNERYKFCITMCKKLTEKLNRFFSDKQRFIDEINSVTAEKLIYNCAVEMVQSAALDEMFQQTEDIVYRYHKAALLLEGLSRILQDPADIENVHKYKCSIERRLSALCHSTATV
To be noted: at 1 µM.

Assay [12] deals with T4, Serine/threonine-protein kinase ULK2 (Homo sapiens). The conditions noted are these: at 10 µM.
Assay [13] deals with T5, Serine/threonine-protein kinase ULK3 (Homo sapiens) (UniProt Q6PHR2).
T5 sequence (whole entry): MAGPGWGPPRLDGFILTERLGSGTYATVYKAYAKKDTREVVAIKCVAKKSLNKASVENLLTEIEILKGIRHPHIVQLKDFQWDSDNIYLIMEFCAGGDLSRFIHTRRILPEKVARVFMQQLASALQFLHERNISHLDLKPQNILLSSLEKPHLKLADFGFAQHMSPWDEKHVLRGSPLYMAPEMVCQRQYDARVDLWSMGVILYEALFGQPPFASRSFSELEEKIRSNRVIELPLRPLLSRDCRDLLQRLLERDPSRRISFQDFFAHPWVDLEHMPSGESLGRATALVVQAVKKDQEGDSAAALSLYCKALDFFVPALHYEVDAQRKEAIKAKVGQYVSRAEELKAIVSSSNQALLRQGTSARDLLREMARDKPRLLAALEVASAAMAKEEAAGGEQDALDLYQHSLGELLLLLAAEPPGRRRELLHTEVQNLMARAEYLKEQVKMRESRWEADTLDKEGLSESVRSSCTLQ
The conditions noted are these: at 10 µM.

Assay [14] addresses Serine/threonine-protein kinase VRK2 (Homo sapiens) (UniProt Q86Y07). To be noted: at 1 µM.
Assay [15] has the same target. To be noted: at 10 µM.
Assay [16] concerns the target T6, Testis-specific serine/threonine-protein kinase 2 (Homo sapiens) (UniProt Q96PF2).
T6 sequence (whole entry): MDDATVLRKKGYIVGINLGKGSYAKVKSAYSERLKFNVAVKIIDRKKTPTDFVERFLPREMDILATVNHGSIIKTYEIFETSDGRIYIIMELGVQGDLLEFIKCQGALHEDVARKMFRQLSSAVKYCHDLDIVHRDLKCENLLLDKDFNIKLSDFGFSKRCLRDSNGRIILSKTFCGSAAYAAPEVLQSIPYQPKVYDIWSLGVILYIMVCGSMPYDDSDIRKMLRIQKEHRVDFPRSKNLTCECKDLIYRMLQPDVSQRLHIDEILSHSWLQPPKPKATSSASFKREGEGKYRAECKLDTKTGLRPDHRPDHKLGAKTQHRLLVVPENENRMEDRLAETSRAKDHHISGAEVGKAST
The conditions noted are these: at 10 µM.

In assay [17] the target is BDNF/NT-3 growth factors receptor (Homo sapiens) (UniProt Q16620). To be noted: at 1 µM.
Assay [18] concerns the target T3, Tyrosine-protein kinase TXK (Homo sapiens). To be noted: at 1 µM.
For assay [19], the target named is T5, Serine/threonine-protein kinase ULK3 (Homo sapiens). To be noted: at 1 µM.
Assay [20] addresses Serine/threonine-protein kinase WNK2 (Homo sapiens) (UniProt Q9Y3S1). To be noted: at 1 µM.

SMILES strings stand for the structures.

Serine/threonine-protein kinase VRK2 (Homo sapiens), sequence (Q86Y07 whole entry): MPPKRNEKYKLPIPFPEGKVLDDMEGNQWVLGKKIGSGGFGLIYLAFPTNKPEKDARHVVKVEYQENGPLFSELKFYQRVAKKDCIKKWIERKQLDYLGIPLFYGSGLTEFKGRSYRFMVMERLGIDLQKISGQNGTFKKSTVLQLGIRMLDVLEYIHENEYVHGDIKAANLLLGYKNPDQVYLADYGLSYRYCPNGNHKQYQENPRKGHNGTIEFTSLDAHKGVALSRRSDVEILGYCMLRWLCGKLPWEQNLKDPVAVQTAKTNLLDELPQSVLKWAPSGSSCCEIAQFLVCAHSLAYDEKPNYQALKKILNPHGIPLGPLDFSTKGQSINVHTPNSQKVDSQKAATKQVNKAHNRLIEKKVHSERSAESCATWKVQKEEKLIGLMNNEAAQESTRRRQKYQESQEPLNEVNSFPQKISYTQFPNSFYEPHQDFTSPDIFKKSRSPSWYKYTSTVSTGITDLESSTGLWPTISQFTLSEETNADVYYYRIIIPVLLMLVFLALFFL
Serine/threonine-protein kinase WNK2 (Homo sapiens), sequence (Q9Y3S1 whole entry): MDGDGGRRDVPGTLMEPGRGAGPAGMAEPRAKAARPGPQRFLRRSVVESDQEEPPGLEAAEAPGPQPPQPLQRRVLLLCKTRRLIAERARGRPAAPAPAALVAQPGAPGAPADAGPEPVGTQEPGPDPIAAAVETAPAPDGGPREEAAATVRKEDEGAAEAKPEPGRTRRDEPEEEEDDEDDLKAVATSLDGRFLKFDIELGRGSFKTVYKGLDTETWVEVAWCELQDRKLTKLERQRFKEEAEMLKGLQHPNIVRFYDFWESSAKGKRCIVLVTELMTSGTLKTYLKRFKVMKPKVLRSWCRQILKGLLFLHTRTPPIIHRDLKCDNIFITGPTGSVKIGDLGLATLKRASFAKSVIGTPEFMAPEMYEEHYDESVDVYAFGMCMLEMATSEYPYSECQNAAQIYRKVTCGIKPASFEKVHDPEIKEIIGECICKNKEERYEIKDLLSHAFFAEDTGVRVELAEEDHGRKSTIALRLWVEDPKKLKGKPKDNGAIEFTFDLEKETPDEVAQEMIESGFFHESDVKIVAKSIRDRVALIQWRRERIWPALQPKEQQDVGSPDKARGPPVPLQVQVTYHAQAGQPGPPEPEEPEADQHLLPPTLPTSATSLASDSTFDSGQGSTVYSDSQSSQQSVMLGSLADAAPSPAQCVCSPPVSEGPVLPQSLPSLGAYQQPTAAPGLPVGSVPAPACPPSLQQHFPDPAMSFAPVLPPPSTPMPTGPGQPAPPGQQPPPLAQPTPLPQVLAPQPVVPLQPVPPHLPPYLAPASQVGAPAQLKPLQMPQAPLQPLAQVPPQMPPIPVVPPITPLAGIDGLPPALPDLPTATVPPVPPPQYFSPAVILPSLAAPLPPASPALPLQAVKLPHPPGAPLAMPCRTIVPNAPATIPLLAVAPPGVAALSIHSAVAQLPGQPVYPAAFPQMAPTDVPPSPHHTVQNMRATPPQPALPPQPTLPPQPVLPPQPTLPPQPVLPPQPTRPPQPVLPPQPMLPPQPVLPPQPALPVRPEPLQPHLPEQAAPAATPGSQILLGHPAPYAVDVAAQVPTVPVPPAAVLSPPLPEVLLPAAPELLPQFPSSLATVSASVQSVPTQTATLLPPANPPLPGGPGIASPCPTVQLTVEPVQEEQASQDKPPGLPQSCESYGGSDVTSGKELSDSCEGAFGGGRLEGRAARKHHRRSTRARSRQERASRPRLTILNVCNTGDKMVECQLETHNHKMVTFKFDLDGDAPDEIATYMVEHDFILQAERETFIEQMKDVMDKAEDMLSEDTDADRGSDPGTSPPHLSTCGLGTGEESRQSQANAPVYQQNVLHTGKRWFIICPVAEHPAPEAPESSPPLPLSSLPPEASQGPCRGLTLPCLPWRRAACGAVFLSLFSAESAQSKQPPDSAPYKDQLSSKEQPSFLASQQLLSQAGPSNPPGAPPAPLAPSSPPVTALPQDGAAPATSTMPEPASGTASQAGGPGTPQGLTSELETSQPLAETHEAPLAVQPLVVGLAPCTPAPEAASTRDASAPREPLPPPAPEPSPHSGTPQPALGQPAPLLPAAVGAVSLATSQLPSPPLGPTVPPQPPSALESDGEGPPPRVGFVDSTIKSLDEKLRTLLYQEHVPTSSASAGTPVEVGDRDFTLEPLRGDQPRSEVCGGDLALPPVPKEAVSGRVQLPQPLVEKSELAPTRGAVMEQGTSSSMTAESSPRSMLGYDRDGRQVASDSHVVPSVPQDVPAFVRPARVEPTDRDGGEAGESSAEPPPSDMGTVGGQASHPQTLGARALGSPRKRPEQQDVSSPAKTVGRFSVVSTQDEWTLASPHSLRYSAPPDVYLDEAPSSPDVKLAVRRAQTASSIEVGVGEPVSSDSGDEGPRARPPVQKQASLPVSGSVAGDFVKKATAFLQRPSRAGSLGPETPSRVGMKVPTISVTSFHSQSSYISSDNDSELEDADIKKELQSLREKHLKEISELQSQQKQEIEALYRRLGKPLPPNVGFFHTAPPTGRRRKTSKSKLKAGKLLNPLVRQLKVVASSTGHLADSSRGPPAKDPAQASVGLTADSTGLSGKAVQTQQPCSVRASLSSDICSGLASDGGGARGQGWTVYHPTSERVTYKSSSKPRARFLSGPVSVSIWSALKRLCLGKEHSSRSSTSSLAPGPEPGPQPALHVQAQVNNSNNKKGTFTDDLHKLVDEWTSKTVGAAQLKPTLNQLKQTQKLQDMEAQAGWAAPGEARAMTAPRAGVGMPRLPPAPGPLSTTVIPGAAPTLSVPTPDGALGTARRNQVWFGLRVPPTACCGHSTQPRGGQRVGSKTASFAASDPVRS
Angiopoietin-1 receptor (Homo sapiens), sequence (Q02763 whole entry): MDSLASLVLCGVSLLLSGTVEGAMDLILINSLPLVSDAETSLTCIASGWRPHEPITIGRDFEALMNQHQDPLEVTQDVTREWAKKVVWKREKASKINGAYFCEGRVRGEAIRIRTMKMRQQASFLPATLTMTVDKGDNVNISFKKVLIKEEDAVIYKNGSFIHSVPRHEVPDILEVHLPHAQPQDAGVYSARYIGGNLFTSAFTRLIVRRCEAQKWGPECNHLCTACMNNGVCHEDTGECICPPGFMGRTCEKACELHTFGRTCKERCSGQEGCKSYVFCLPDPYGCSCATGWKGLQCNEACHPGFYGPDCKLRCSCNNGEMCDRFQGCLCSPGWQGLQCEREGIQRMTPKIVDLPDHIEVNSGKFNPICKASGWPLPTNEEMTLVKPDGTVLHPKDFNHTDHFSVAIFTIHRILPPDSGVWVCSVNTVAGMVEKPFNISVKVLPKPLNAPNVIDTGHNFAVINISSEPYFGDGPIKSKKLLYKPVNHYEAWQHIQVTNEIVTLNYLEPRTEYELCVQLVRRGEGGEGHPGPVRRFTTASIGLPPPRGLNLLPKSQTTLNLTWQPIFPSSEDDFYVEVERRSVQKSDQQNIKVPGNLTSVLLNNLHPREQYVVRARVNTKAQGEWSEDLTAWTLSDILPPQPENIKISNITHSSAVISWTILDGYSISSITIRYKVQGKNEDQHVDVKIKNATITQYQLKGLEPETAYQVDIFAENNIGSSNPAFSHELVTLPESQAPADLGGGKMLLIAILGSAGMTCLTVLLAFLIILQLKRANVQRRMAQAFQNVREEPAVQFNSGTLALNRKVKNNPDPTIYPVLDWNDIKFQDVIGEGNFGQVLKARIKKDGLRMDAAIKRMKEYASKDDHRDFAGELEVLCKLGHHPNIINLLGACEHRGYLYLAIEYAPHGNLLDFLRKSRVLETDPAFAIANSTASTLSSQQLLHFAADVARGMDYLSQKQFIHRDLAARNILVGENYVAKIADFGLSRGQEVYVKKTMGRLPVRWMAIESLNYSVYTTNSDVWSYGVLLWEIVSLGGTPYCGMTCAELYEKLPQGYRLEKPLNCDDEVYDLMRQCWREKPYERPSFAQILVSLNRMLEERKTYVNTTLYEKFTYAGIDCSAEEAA

Regarding `Nc1ncnc2c1cnn2-c1ccccc1`, the residual activity in [1] was 92%; in assay [2], 87%; in assay [3], 99%; in assay [4] it was 90%; in [5], 73%; in [6], 102%. Also, the residual activity came to 91% in assay [7]; 83% in assay [8]; 97% in assay [9]; 78% in [10]; 101% in [11]; 98% in assay [12]. Also, the residual activity is 91% in [13], 102% (inactive) in assay [14] and 90% in [15].
For `CC(C)N(CCC(=O)c1ccc2ccccc2c1)Cc1ccccc1`, the residual activity in [1] is 81%; in [2] it was 78%; in assay [4] it was 73%; in [10], 42%; in assay [13] it was 86%; in assay [14], 100% (inactive). Also, the residual activity in [15] was 86%.
As to `Nc1n[nH]c2nc3ccccc3nc12`, the residual activity in [1] is 85%; in assay [2] it was 87%; in assay [16], 71%; in assay [3], 81%; in assay [4], 86%; in [7] it was 86%. Besides, the residual activity in [8] came to 67%; in [17], 84%; in assay [9], 85%; in assay [18], 87%; in [10], 76%; in [12], 92%. The residual activity in [19] was 87%; in assay [13], 84%; in assay [14], 99% (inactive); in assay [15] it was 86%.
For `NCCNc1ncc(C(N)=O)c(Nc2cccc(C(F)(F)F)c2)n1`, the residual activity in [1] was found to be 56%; in assay [2], 10%; in assay [5], 100%; in [6], 49%; in assay [17], 47%; in [9] it was 29%. The residual activity in assay [10] was 61%; in assay [19] it was 82%; in assay [13] it was 24%; in assay [15], 43%; in assay [20] it was 111% (inactive).
Regarding `CC(C)(C)n1nc(Cc2cccc3ccccc23)c2c(N)ncnc21`, the residual activity in assay [1] stood at 96%; in [2], 90%; in assay [3], 53%; in assay [4], 10%; in assay [5], 71%; in assay [6], 28%. The residual activity came out at 80% in assay [7]; 17% in assay [8]; 45% in assay [17]; 24% in [9]; 43% in assay [18]; 7% in [10]. The residual activity was 106% in assay [11]; 95% in [12]; 109% in [19]; 90% in [13]; 92% (inactive) in [14]; 68% in assay [15]. Further, the residual activity in assay [20] was 98% (inactive).
Regarding `O=C1Cc2c([nH]c3ccc(Br)cc23)-c2ccccc2N1`, the residual activity was found to be 87% in assay [1]; 49% in assay [2]; 76% in assay [16]; 92% in [3]; 55% in assay [4]; 66% in [9]. In addition, the residual activity in assay [14] was 99% (inactive); in assay [15] it was 90%; in [20], 93% (inactive).
On to `CCN(CC)CCNC(=O)c1c(C)[nH]c(/C=C2\C(=O)Nc3ccc(Cl)cc32)c1C`, for which the residual activity came to 8% in assay [1]; 0% in assay [2]; 26% in [16]; 78% in assay [3]; 29% in assay [4]; 56% in assay [5]. Further, the residual activity is 19% in [6]; -1% in assay [7]; 0% in assay [8]; 40% in [17]; -12% in [9]; 70% in [18]. The residual activity in assay [10] amounted to 21%; in assay [11] it was 23%; in assay [12] it was 2%; in [19], 17%; in assay [13], 2%.
